From PubChem BioAssay
An excerpt weighted towards active compounds, which were near 7.5% of everything screened.
KinaseGlo FLuc: counter-screen: inhibitors of Kinase-Glo firefly luciferase; Q27757; Kinase-Glo luciferase, ATP luminescence, 8 min; Potency, µM (doses to about 38.3 µM), inactives show at the top dose activity change, negative = inhibition, hits mostly inhibitors; 200,000 tested, 0.28% active; AID 1379; note: % is set by controls: 0 for no effect and ±100 for the full control effect; nearly all actives have a fitted effect of over 60% in size
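Substrate mix (final 50 mM imidazole pH 7.2, 50 mM KCl, 7 mM MgCl2, 10 uM ATP, 0.01% Tween 20, 0.05% BSA) plus pin-tool compound, then Kinase-Glo detection mix; 8 min ambient, luminescence read.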
SMN2 splice up: increases expression of the SMN2 splice variant; AID 1458; Potency, µM (top dose mostly 46.1 µM), for inactives: at the top dose activity change, positive = activation, actives largely listed as activators; 210,000 tested, 2.8% active; HEK293 SMN2-luciferase splicing reporter, luminescence, 30-36 h; note: % of control where 0% means no effect; nearly all actives have a fitted effect of over 55% in size
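HEK293 cells carry an SMN2 minigene-luciferase reporter in which exon 7 inclusion puts luciferase in frame. Cells were seeded at 2000 cells/well, attached for 10-12 hours, then exposed to compounds for 30-36 hours at 37C before ONE-Glo luminescence.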
FLuc counter: counter-screen for miR-21 project: firefly luciferase inhibitors or activators; P08659; purified FLuc, Km substrates, luminescence inhibition; Potency, µM (doses to about 57.5 µM), for inactives: at the top dose activity change, negative = inhibition, actives largely listed as inhibitors; 360,000 tested, 6.9% active; AID 588342;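 note: plate controls were vehicle for no effect and reference inhibitor for full effect; nearly all actives have a fitted effect of over 55% in size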
Target sequence (P08659 whole entry, looked up): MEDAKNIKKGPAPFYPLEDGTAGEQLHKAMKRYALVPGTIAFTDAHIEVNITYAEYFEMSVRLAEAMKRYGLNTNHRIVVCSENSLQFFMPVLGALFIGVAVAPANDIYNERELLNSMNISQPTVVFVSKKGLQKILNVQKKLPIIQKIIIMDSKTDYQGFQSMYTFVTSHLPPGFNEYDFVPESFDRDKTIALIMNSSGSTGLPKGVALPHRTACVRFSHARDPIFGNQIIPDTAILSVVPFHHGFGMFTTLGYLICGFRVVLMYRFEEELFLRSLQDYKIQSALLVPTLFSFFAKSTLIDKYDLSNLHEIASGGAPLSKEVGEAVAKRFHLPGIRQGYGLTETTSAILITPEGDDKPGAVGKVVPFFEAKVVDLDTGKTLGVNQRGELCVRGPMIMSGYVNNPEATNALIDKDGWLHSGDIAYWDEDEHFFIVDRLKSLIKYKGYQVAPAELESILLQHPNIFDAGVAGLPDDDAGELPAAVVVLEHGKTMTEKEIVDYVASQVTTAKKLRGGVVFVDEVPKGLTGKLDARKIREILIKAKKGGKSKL
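Purified P. pyralis luciferase, 10 nM final, with Km-level 10 uM D-luciferin and 10 uM ATP in 50 mM Tris acetate pH 7.5, 10 mM Mg acetate, 0.01% Tween-20, 0.05% BSA; 6-point qHTS titration about 60 µM downward; luminescence read.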
NPC1 promoter act: NPC1 promoter activation; Huh7 NPC1 promoter luciferase reporter, 24 h; Potency, µM (top dose mostly 9.22 µM), for inactives: at the highest dose activation, usual class: activators; 320,000 tested, 2.4% active; note: % of control where 0% means no effect; nearly all actives have a fitted effect of over 60% in size
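Quantitative HTS used a cell-based reporter: Huh7 cells stably bearing the NPC1 promoter upstream of luciferase were treated with compounds for 24 h, and promoter activation was read as luminescence.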
ELG1 genotoxic: inducers of genotoxicity in HEK293T ELG1-luciferase cells; HEK293T ELG1-luciferase reporter, luminescence, 16 h; Potency, µM (series often up to 46 µM), without a hit: top-dose activity change, positive = activation, actives largely listed as activators; 330,000 tested, 1.3% active; AID 504466; note: % of control where 0% means no effect; nearly all actives have a fitted effect of over 60% in size
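Cells (2,000/well) expressing the ELG1-luciferase fusion are dosed by pin tool and kept 16 hr at 37 °C, 5% CO2. Signal comes from ONE-Glo luciferase reagent after 30 min at room temperature.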
Rab9 prom act: activates the Rab9 promoter. Huh7 Rab9 promoter-luciferase reporter, luminescence, 24 h. Potency, µM (doses to about 9.22 µM), without a hit: at the top dose activation, negative = inhibition, actives largely listed as activators. 320,000 tested, 2.8% active. AID 485297; note: % of control where 0% means no effect; nearly all actives have a fitted effect of over 60% in size
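Luminescence from Amplite-detected luciferase (10 minutes, ambient) reports Rab9 promoter activation. Before that, stable Rab9-luciferase Huh7 cells (1500/well, reduced-serum OP-MEM I plus 10% FBS) were exposed to compound for 24 hours at 37C.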
Numbers without * were called inactive; [ ] = dose if it differs, or a comment. Calls come from the whole dose curve; as a rule, active = well fitted curve in the direction sought with a large enough effect; inconclusive = small, poorly fitted or top-dose-only effect, or another doubt; inactive = no such curve, though single readings can be large; an effect the other way counts as inactive or inconclusive. Potency is the fitted concentration of half-maximal effect.

COc1ccc(-c2cc(C(=O)Nc3ccc(C(N)=O)cc3)c3ccccc3n2)cc1OC was read as KinaseGlo FLuc 0%, SMN2 splice up inconclusive, FLuc counter 3.4µM*, NPC1 promoter act 10%, ELG1 genotoxic -1% and Rab9 prom act 25%.
Screening CCOc1ccc(NC(=O)CCc2c(C)nn(-c3ccc(N4CCCCC4)nn3)c2C)cc1 returned FLuc counter 2.7µM*, NPC1 promoter act inconclusive, ELG1 genotoxic inconclusive and Rab9 prom act 2.8µM*.
Screening CC(O)C#C[Si](C)(C)c1ccccc1 (stereo not drawn) returned KinaseGlo FLuc 1% and SMN2 splice up 7%.
`Cc1noc(NC(=O)c2ccccc2)c1C#N` gave KinaseGlo FLuc 0%, SMN2 splice up -24%, FLuc counter -2%, NPC1 promoter act 8%, ELG1 genotoxic 4% and Rab9 prom act -4%.
Cc1c2n(c3ccccc13)CCN(C)C2 was read as FLuc counter 2%, NPC1 promoter act 6%, ELG1 genotoxic 0% and Rab9 prom act 0%.
For O=C(NCCCl)C1Cc2c(ccc3ccccc23)O1 (stereo not drawn) the results were KinaseGlo FLuc 0%, SMN2 splice up 11%, FLuc counter -15%, NPC1 promoter act -6%, ELG1 genotoxic -4% and Rab9 prom act 13%.
For CCOc1ccc(C(=O)NCCSc2c(C)[nH]c3ccccc23)cc1OCC the results were SMN2 splice up -3% and FLuc counter 5%.
`CCOc1ccc2nc(N3CCCC(C(=O)Nc4ccc(OC)c(Cl)c4)C3)sc2c1` (stereo not drawn) gave SMN2 splice up 20µM* and FLuc counter 3µM*.
For COc1ccc(NC(=O)Nc2sc3nc4n(c(=O)c3c2C)CCC(C)CC4)cc1OC (stereo not drawn) the results were SMN2 splice up -8% and FLuc counter 3%.
For COc1ccc(-c2cc(-c3nnc(COC(=O)CC4CC5CCC4C5)o3)c3ccccc3n2)cc1OC (stereo not drawn) the results were KinaseGlo FLuc 5%, SMN2 splice up -13%, FLuc counter inconclusive, NPC1 promoter act -5%, ELG1 genotoxic -2% and Rab9 prom act -1%.
Screening O=C(NNC(=O)c1ccccc1Cl)c1ccncc1 returned KinaseGlo FLuc -1%, SMN2 splice up -2%, FLuc counter -9%, NPC1 promoter act -2%, ELG1 genotoxic 0% and Rab9 prom act -7%.
For CCOc1ccc(OCCSc2nc(C)cc(=O)[nH]2)cc1 the results were KinaseGlo FLuc 0%, SMN2 splice up 6%, FLuc counter 13µM*, NPC1 promoter act inconclusive, ELG1 genotoxic inconclusive and Rab9 prom act inconclusive.
`CC(/C=N/NC(=O)c1nnn(-c2nonc2N)c1C(C)C)=C\c1ccco1` gave FLuc counter 5.4µM*, NPC1 promoter act -3%, ELG1 genotoxic 1%[9.26 µM] and Rab9 prom act 8%.
`CCCCCn1c(NCc2ccccc2OC)nc2ccccc21` gave SMN2 splice up 2% and FLuc counter -18%.
For CCN(CC)C(=O)Oc1ccc2ccccc2c1Br the results were KinaseGlo FLuc 0%, SMN2 splice up inconclusive, FLuc counter 19µM*, NPC1 promoter act inconclusive, ELG1 genotoxic 8% and Rab9 prom act inconclusive.
`COc1cccc(C(=O)NCC(=O)N/N=C/c2ccc3c(c2)OCO3)c1` gave FLuc counter 24µM*, NPC1 promoter act 3%, ELG1 genotoxic 6% and Rab9 prom act 1%.
For Cc1cc(NC(=O)c2ccc(NC(=O)C(C)C)cc2)no1 the results were KinaseGlo FLuc 0%, SMN2 splice up 6%, FLuc counter inconclusive, NPC1 promoter act 14%, ELG1 genotoxic inconclusive and Rab9 prom act inconclusive.
